# Assays:
# Conditions in all cases: concentration: 1 μM, replicates: in singlicate; n = 1
# HIPK3 = tested on: HIPK3
# HIPK4 = tested on: HIPK4
# HPK1 = tested on: HPK1
# HUNK = tested on: HUNK
# ICK = tested on: ICK
# IGF1R = tested on: IGF1R
# IKK-alpha = tested on: T1, IKK-alpha
# T1 construct: gene CHUK
# IKK-beta = tested on: T2, IKK-beta
# T2 construct: gene IKBKB
# IKK-epsilon = tested on: T3, IKK-epsilon
# T3 construct: gene IKBKE
# INSRR = tested on: INSRR
# 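Further: KINOMEscan kinase panel screen.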
smiles,measurement,setting,value
COc1ccc(-n2cnc3c(N)ncnc32)cc1 [SKF-97236],%Inh,HIPK3,12%
same,%Inh,HIPK4,29%
same,%Inh,HPK1,5%
same,%Inh,HUNK,0%
same,%Inh,ICK,0%
same,%Inh,IGF1R,19%
same,%Inh,IKK-alpha,0%
same,%Inh,IKK-beta,19%
same,%Inh,IKK-epsilon,3%
same,%Inh,INSRR,2%
COc1ccc(Nc2nccc(N3CCC(NS(=O)(=O)c4ccc(NC(C)=O)cc4)C3)n2)cc1 (stereo not drawn) [GSK1379729],%Inh,HIPK3,14%
same,%Inh,HIPK4,12%
same,%Inh,HPK1,64%
same,%Inh,HUNK,0%
same,%Inh,ICK,13%
same,%Inh,IGF1R,22%
same,%Inh,IKK-alpha,12%
same,%Inh,IKK-beta,6%
same,%Inh,IKK-epsilon,12%
same,%Inh,INSRR,21%
COc1cc2nccc(Nc3cccc(Oc4ccccc4)c3)c2cc1OC.Cl [GW284543],%Inh,HIPK3,0%
same,%Inh,HIPK4,21%
same,%Inh,HPK1,2%
same,%Inh,HUNK,15%
same,%Inh,ICK,0%
same,%Inh,IGF1R,14%
same,%Inh,IKK-alpha,0%
same,%Inh,IKK-beta,0%
same,%Inh,IKK-epsilon,0%
same,%Inh,INSRR,0%
Cc1nnc(-c2ccc3ncn(-c4ccc(S(C)=O)cc4)c3c2)o1 (stereo not drawn),%Inh,HIPK3,13%
same,%Inh,HIPK4,6%
same,%Inh,HPK1,0%
same,%Inh,HUNK,0%
same,%Inh,ICK,0%
same,%Inh,IGF1R,0%
same,%Inh,IKK-alpha,25%
same,%Inh,IKK-beta,7%
same,%Inh,IKK-epsilon,0%
same,%Inh,INSRR,0%
Cn1c(=O)c(F)c(Nc2ccc(I)cc2F)c2c(=O)n(OC[C@H](O)CO)cnc21,%Inh,HIPK3,0%
same,%Inh,HIPK4,81%
same,%Inh,HPK1,0%
same,%Inh,HUNK,0%
same,%Inh,ICK,0%
same,%Inh,IGF1R,0%
same,%Inh,IKK-alpha,0%
same,%Inh,IKK-beta,0%
same,%Inh,IKK-epsilon,0%
same,%Inh,INSRR,0%
Cc1ccc(-c2ccc3c(ccc4sc5c(c43)NC[C@@H](C)N=C5N(C)C)n2)cn1,%Inh,HIPK3,0%
same,%Inh,HIPK4,9%
same,%Inh,HPK1,8%
same,%Inh,HUNK,5%
same,%Inh,ICK,0%
same,%Inh,IGF1R,0%
same,%Inh,IKK-alpha,11%
same,%Inh,IKK-beta,0%
same,%Inh,IKK-epsilon,0%
same,%Inh,INSRR,0%
CCC(=O)c1c(-c2ccccc2)c2cc(Cl)ccc2c(=O)n1Cc1cc(S(C)(=O)=O)n(CCC(C)(C)O)n1,%Inh,HIPK3,0%
same,%Inh,HIPK4,3%
same,%Inh,HPK1,17%
same,%Inh,HUNK,0%
same,%Inh,ICK,0%
same,%Inh,IGF1R,4%
same,%Inh,IKK-alpha,0%
same,%Inh,IKK-beta,3%
same,%Inh,IKK-epsilon,30%
same,%Inh,INSRR,10%
Cl.NS(=O)(=O)c1cccc(Nc2cc(-c3ccc(F)cc3)n[nH]2)c1 [GW824645],%Inh,HIPK3,18%
same,%Inh,HIPK4,18%
same,%Inh,HPK1,0%
same,%Inh,HUNK,58%
same,%Inh,ICK,12%
same,%Inh,IGF1R,0%
same,%Inh,IKK-alpha,1%
same,%Inh,IKK-beta,9%
same,%Inh,IKK-epsilon,8%
same,%Inh,INSRR,0%
Cc1ccccc1COc1cc(-n2cnc3cc(Cl)ccc32)sc1C(N)=O [GW813349],%Inh,HIPK3,12%
same,%Inh,HIPK4,21%
same,%Inh,HPK1,62%
same,%Inh,HUNK,18%
same,%Inh,ICK,0%
same,%Inh,IGF1R,9%
same,%Inh,IKK-alpha,0%
same,%Inh,IKK-beta,0%
same,%Inh,IKK-epsilon,62%
same,%Inh,INSRR,23%
